Screens: PubChem BioAssay, National Center for Advancing Translational Sciences (NCATS)
NPC1 promoter act = qHTS Assay for NPC1 Promoter Activators. Potency, µM (series often up to 9.22 µM), for the others: top-dose activation, most hits filed as activators. Huh7 NPC1 promoter luciferase reporter, 24 h. 320,000 tested, 2.4% active. AID 485313, 2010; further: % of control where 0% means no effect; nearly all actives have a fitted effect of over 60% in size
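Readout is luciferase luminescence, reflecting NPC1 promoter activation in stably transfected Huh7 cells after 24 h compound exposure at 37 °C in reduced-serum medium with 10% FBS.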
FLuc modulator = qHTS profiling assay for firefly luciferase inhibitor/activator using purifed enzyme and Km concentrations of substrates (counterscreen for miR-21 project); purified FLuc, Km substrates, luminescence inhibition; Potency, µM (titrated, usually from 57.5 µM), for inactives: at the highest dose activity change, negative = inhibition, hits mostly inhibitors; 360,000 tested, 6.9% active; AID 588342, 2011;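 further: plate controls were vehicle for no effect and reference inhibitor for full effect; nearly all actives have a fitted effect of over 55% in size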
Target sequence (P08659 whole entry, looked up): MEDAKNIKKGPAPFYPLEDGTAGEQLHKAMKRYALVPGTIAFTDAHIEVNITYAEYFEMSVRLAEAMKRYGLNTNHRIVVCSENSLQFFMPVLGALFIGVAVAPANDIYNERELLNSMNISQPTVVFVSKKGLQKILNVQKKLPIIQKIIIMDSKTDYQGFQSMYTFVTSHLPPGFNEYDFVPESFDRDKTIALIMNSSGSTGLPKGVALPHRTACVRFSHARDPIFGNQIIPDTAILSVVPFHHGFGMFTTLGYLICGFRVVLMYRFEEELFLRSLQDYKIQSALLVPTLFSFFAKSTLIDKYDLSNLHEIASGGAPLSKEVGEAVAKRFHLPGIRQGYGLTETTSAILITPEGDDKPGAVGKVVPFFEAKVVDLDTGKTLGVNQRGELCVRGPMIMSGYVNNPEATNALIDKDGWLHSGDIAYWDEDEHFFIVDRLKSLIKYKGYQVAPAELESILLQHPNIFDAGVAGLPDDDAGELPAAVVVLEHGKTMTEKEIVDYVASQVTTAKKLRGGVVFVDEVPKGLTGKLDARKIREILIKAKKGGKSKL
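Purified P. pyralis luciferase, 10 nM final, with Km-level 10 uM D-luciferin and 10 uM ATP in 50 mM Tris acetate pH 7.5, 10 mM Mg acetate, 0.01% Tween-20, 0.05% BSA; 6-point qHTS titration about 60 µM downward; luminescence read.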
Rab9 prom act = qHTS Assay for Rab9 Promoter Activators; Huh7 Rab9 promoter-luciferase reporter, luminescence, 24 h; Potency, µM (top dose mostly 9.22 µM), inactives show at the top dose activation, negative = inhibition, most hits filed as activators; 320,000 tested, 2.8% active; further: % of control where 0% means no effect; nearly all actives have a fitted effect of over 60% in size
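Quantitative HTS format; Huh7 Rab9-luciferase reporter cells (1500/well) receive compound 2 h post-plating, incubate 24 h at 37 °C, then get luciferase reagent for 10 min before luminescence reading.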
ELG1 genotox = qHTS screen for small molecules that induce genotoxicity in human embryonic kidney (HEK293T) cells expressing luciferase-tagged ELG1; 330,000 tested, 1.3% active; Potency, µM (highest dose often 46 µM), without a hit: at the highest dose activity change, positive = activation, usual class: activators; HEK293T ELG1-luciferase reporter, luminescence, 16 h; AID 504466, 2011; further: % of control where 0% means no effect; nearly all actives have a fitted effect of over 60% in size
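ELG1-luciferase HEK293T cells, 2,000/well; compound pinned in; 16 hr, 37 °C, 5% CO2; ONE-Glo, 30 min RT; luminescence on CCD imager.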
SMN2 splice enh = qHTS Assay for Enhancers of SMN2 Splice Variant Expression. HEK293 SMN2-luciferase splicing reporter, luminescence, 30-36 h. Potency, µM (doses to about 46.1 µM), without a hit: at the highest dose activity change, positive = activation, hits mostly activators. 210,000 tested, 2.8% active; further: % of control where 0% means no effect; nearly all actives have a fitted effect of over 55% in size
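HEK293 cells carry an SMN2 minigene-luciferase reporter in which exon 7 inclusion puts luciferase in frame. Cells were seeded at 2000 cells/well, attached for 10-12 hours, then exposed to compounds for 30-36 hours at 37C before ONE-Glo luminescence.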
KinaseGlo FLuc = Counterscreen for Luciferase (Kinase-Glo TM) Inhibition; Potency, µM (highest dose often 38.3 µM), without a hit: at the top dose activity change, negative = inhibition, usual class: inhibitors; 200,000 tested, 0.28% active; Kinase-Glo luciferase, ATP luminescence, 8 min; further: on the % scale 0 is the no-effect control and ±100 the full control effect; nearly all actives have a fitted effect of over 60% in size
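Kinase-Glo luciferase light output from ATP and luciferin was measured with 10 uM ATP, within the enzyme's linear range. Buffer: 50 mM imidazole pH 7.2, 50 mM KCl, 7 mM MgCl2, 0.01% Tween 20, 0.05% BSA; luminescence read after 8 min at ambient temperature.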
The depositor's hits bear a star; ? = inconclusive; / = not tested or not shown; [ ] = another dose, or the depositor's remark. A selection: hits, their analogues and other compounds. The true share with any hit is near 7.5%. The call rests on the fitted dose curve; in most records, active means well fitted curve in the direction sought with a large enough effect; inconclusive means small, poorly fitted or top-dose-only effect, or another doubt; inactive means no such curve, though single readings can be large; an effect the other way counts as inactive or inconclusive. Potency means the concentration at half of the fitted maximal effect.

SMILES | NPC1 promoter act | FLuc modulator | Rab9 prom act | ELG1 genotox | SMN2 splice enh | KinaseGlo FLuc
Cc1cc(C(=O)NNc2c(Cl)cccc2Cl)no1 | -2% | 0% | 1% | 1% | / | /
Cc1cc(S(=O)(=O)N2CCCOC2CNC(=O)C(=O)NCc2cccs2)ccc1F (stereo unspecified) | 3% | 6% | -9% | -6% | / | /
Cc1ccc(-c2nnc(SCC(=O)N/N=C/c3ccc(C(=O)O)cc3)n2C2CCCCC2)cc1 | 3% | 0% | -3% | -1% | / | /
Cn1c(-c2ccccc2)cnc1SCC(=O)N1CCCCC1 | 0.4µM* | 1.2µM* | 0.32µM* | ? | 1.4µM* | 0%
CC(C)(C)c1ccc(C(=O)Nn2cnnc2)cc1 | 18% | 24µM* | 26% | 3% | / | /
N#C/C(C(=O)N1CCCCC1)=C1\Nc2ccccc2S1 | ? | 11µM* | 2.8µM* | ? | 18µM* | -2%
CCc1sc(C(=O)Nc2ncccc2O)cc1C | 1.6µM* | 6µM* | 2.2µM* | ? | / | /
Cc1ccc2c(COC(=O)CNC(=O)c3ccccc3)cc(=O)oc2c1 | -3% | 19µM* | -8% | 12% | 16% | 0%
CC(/C=C/c1ccc(N(C)C)cc1)=N\N=C(/N)SC1CC(=O)N(c2ccc(C(=O)O)cc2)C1=O (stereo unspecified) | 26% | 1.1µM* | ? | ? | ? | -7%
COc1ccc(C(=O)NNC(=O)C(Cc2ccc(O)cc2)NC(=O)c2ccccc2NC(=O)c2ccc(OC)cc2)cc1 (stereo unspecified) | -1% | ? | -5% | 0% | / | 4%
CCOc1ccc(C(=O)NCCc2sc3nc(-c4ccc(Cl)cc4)nn3c2C)cc1OCC | / | 2% | / | / | / | /
Cc1[nH]n(C(N)=S)c(=O)c1N=Nc1ccc(S(=O)(=O)N2CCCC2)cc1 | -2% | 19µM* | 13% | 1% | 10% | 0%
Cc1ccc2nc(NC(=O)COC(=O)c3ccc(Br)o3)sc2c1 | ? | 27µM* | ? | 1% | 5% | -8%
COc1ccc2nc(/N=C\N(C)C)sc2c1 | 24% | 24µM* | ? | 16% | 39% | -8%
COc1ccc(S(=O)(=O)NCc2ccc3c(c2)CCN3C(=O)c2ccc(C)cc2)cc1Cl | / | 4% | / | / | / | /
COc1ccc(NC(=O)Nc2nc3ccccc3s2)cc1 | 1.8µM* | 2.4µM* | 1.6µM* | ? | / | /
O=C(Cn1nc(Cc2ccncc2)c2ccccc2c1=O)Nc1cccc(C(F)(F)F)c1 | / | 5% | / | / | -39% | /
COc1ccc(OCCc2nnc(N)s2)cc1 | 4% | 2% | -1% | 1% | 2% | 0%
O=c1c(-c2ccc(F)cc2)coc2c3c(ccc12)OCCO3 | 3.5µM* | ? | 1.3µM* | 2.6µM* | ? | -4%
Fc1ccc(OCc2nc(-c3ccc(Br)o3)no2)c(F)c1 | 23% | 17µM* | 16% | 16% | -2% | -4%
O=C(CCCCCn1nnc2ccccc2c1=O)Nc1ccccc1Cl | -3% | -4% | 0%[1.84 µM] | -7% | / | /
CC(=O)Nc1ccc2nc(NC(=O)C(Cl)(Cl)Cl)sc2c1 | 25% | 15µM* | 26% | 11% | / | /
N#C/C(=N\Nc1ccccc1)C(=N)N1CCOCC1 | 5% | ? | 5% | 1% | 76% | 6%
O=c1ccc2cc3c(-c4ccccc4)coc3cc2o1 | -1% | 19µM* | 3% | 7% | / | /
Nc1c(Cl)ncnc1N/N=C/c1cccc(O)c1 | 5% | 17µM* | -3% | 2% | / | /
SMILES | NPC1 promoter act | FLuc modulator | Rab9 prom act | ELG1 genotox | SMN2 splice enh | KinaseGlo FLuc
CSc1ccc(CCNC(=O)c2ccc3c(c2)nc2n3CCC(C)C2)cc1 (stereo unspecified) | / | -20% | / | / | / | /
COc1ccc2nc(N3CCCC(C(=O)NCCCN4CCN(C)CC4)C3)sc2c1 (stereo unspecified) | 0% | 17µM* | 16% | 14% | -2% | -7%
COc1ccc(-c2nc3cnc(OC)nc3n(Cc3cccs3)c2=O)cc1 | / | / | / | / | -4% | -1%
CCOc1ccc2[nH]c(C(=O)N/N=C/c3cc(OC)c(OC)c(OC)c3)cc2c1 | 18% | 4.8µM* | 8% | -11% | / | /
COc1cccc(NC(=O)c2ccccc2-c2nc(-c3ccc(Cl)cc3)no2)c1 | 9% | 13µM* | 9% | -3% | -2% | -1%
COc1cc(C2c3c(oc4ccc(F)cc4c3=O)C(=O)N2c2nc(C)c(C)s2)cc(OC)c1OC (stereo unspecified) | / | 4% | / | / | 16% | /
Cc1occc1-c1nnc(SCC(=O)Nc2ccccn2)o1 | ? | -3% | ? | ? | 10µM* | 1%
CC(=O)Nc1ccc(S(=O)(=O)NC2(C(F)(F)F)C(=O)Nc3c2c(=O)[nH]c(=O)n3-c2ccc(C)c(C)c2)cc1 (stereo unspecified) | / | -12% | / | / | 0% | /
Clc1ccc(CCNc2nc3ccccc3s2)cc1 | -1% | ? | 3% | 3% | -2% | -2%
Cc1cccc(N(C)S(=O)(=O)c2nnc(NC(=O)c3ccco3)s2)c1 | -1% | 0% | 0% | 4% | / | /
COc1ccccc1NC(=O)c1cc2c(CO)cnc(C)c2oc1=Nc1ccc(OC)c(OC)c1 | -8% | 1% | -10% | -11% | / | /
COc1ccccc1C(=O)CSc1ccccn1 | 28% | 17µM* | ? | ? | 28% | -2%
COCCn1c(C)cc(C(=O)CSc2nc(C)c(C)c(C)n2)c1C | -6% | -19% | 0% | 0% | -24% | 0%
CC(=O)Nc1ccc(-c2nc3cc(Cl)ccc3o2)cc1 | 0.5µM* | 1.3µM* | 0.79µM* | 2.1µM* | / | /
Cn1c(=O)n(C)c2cc(/C=C3/NC(=O)N(Cc4ccccc4)C3=O)ccc21 | -1% | 0% | -6% | 9.2µM* | 7% | -5%
O=C(COc1ccccc1)Nc1nnc2n1CCS2 | / | -2% | / | / | / | /
Oc1cccc(Nc2ncnc3c2oc2ccccc23)c1 | 3.5µM* | 8.5µM* | ? | 13µM* | / | /
COc1cccc2sc(NN)nc12 | 16% | ? | 2% | 0% | 5% | 1%
Oc1cc2ccccc2cc1-c1n[nH]c(=S)o1 | 2% | ? | 14% | 8% | 6% | -4%
COc1ccc2ccccc2c1/C=N/Nc1ccc(Cl)c(C(=O)O)c1 | ? | ? | ? | 11% | / | /
Cc1ccc(NC(=O)C(=O)NCC(c2cccnc2)N2CCN(Cc3ccccc3)CC2)cc1C (stereo unspecified) | / | -10% | / | / | / | /
